# According to PMC4336329 (PLoS ONE, 2015):
# Screen size: about 310,000 compounds; about 14,000 (4.5%) showed an effect of 50% or more. Effects have a minus sign here. The sample holds strong results, similar compounds and a random draw of the others, so the mix is not that of the screen.
# Target: human ether-à-go-go-related gene (hERG) potassium channel (human, UniProt Q12809)
# Assay: primary screen, population patch clamp on CHO cells stably expressing hERG; higher = less effect of the substance
# 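Also: peak tail current of the secondary pulse compared with the same well before compound.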
# Chain of human ether-à-go-go-related gene (hERG) potassium channel (Q12809 whole entry, looked up): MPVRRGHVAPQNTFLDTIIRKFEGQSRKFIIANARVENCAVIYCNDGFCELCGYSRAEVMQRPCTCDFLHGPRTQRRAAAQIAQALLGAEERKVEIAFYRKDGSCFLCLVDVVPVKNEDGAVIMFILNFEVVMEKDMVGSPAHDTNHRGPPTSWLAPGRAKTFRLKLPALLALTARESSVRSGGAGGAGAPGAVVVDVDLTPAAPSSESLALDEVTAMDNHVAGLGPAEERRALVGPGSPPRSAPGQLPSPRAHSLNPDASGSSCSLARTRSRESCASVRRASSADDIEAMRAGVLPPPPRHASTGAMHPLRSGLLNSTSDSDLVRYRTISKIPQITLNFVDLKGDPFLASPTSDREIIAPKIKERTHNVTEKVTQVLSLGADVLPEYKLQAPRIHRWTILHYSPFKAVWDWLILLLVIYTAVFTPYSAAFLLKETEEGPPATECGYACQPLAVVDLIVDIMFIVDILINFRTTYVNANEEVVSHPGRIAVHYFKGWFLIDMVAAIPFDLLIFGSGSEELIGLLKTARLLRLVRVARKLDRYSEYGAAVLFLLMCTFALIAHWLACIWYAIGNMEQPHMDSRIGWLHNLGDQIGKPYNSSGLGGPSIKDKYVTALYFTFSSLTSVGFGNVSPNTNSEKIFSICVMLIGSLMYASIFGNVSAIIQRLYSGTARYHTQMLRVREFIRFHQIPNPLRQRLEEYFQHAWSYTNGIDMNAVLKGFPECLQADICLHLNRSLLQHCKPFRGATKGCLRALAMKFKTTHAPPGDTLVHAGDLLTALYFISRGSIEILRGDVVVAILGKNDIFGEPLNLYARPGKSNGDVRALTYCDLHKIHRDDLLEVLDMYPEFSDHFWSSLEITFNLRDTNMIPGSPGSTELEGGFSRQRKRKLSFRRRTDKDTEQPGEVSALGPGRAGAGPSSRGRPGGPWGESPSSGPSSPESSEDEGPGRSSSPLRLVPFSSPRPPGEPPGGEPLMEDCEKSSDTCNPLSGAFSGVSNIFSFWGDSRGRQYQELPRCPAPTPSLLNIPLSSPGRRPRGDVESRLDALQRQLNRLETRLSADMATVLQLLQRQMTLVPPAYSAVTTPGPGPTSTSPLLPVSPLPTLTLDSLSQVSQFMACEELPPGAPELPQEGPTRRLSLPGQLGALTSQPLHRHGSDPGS
row,Compound,"hERG current change (%, negative = inhibition) at 10uM [%]"
1,CS(=O)(=O)N(CC(O)Cn1c2ccccc2c2ccccc21)c1cccc2ccccc12 (stereo not drawn),0.652
2,COc1ccc([C@@H](C)NC(=O)c2ccc3oc(C(C)C)nc3c2)cc1,26.1
3,O=C(NCc1cccc(C(F)(F)F)c1)c1cc(-c2ccccc2)nn1CC1CC(c2cccnc2)=NO1 (stereo not drawn),-52.4
4,CS(=O)(=O)N(CC(=O)NCCC1=CCCCC1)c1cccc([N+](=O)[O-])c1,-32.4
5,CCOC(=O)N1CCN(C(=O)C2CCN(S(=O)(=O)c3c(C)cc(C)cc3C)CC2)CC1,-22.9
6,CCOC(=O)c1c(NC(=S)N2CCCCC2)sc2c1CCN(C(=O)OCC)C2,-1.16
7,CC(C)C(=O)Nc1ccc(Sc2ccc(F)cc2)cc1,-3.48
8,CCCCOc1ccccc1C1NC(=O)NC(C)=C1C(=O)OCCOCC (stereo not drawn),-8.27
9,CCNC(=O)c1cc2c(=O)n3cccc(C)c3nc2n(CCc2ccccc2)c1=N,-80.3
10,COc1ccc2c(c1OC)CN(C)CCc1cc3c(cc1C(O)C2)OCO3 (stereo not drawn),-27.1
11,Cc1onc(-c2c(F)cccc2Cl)c1C(=O)N1CCc2ccccc2C1,-15.7
12,O=C(c1ccc(-c2ccccc2)cc1)N1CCN(c2ncccn2)CC1,-5.92
13,O=C(CN1CCCCC1)Nc1ccccc1,-1.04
14,CN(Cc1nc(Cc2ccccc2F)no1)CC1(N2CCOCC2)CCCCC1,-62.8
15,N#Cc1ccc(CN2CCN(CC(=O)Nc3ccccc3C(=O)NC3CC3)CC2)cc1,-77.9
16,Cc1cccc(C)c1NC(=O)C1c2cccc[n+]2CC(=O)N1Cc1cccs1.[I-] (stereo not drawn),4.89
17,CCC(=O)N1c2ccc(S(=O)(=O)NCCc3ccc(OC)c(OC)c3)cc2CC1C (stereo not drawn),10.3
18,O=C(O)c1ccc(N2C(=O)CSC2c2cccc([N+](=O)[O-])c2)cc1 (stereo not drawn),15.5
19,O=c1c2ccccc2nc2c3ccccc3c(NCc3cccnc3)nn12,-25.5
20,CC1CCCCN1CC(O)COCc1ccccc1.Cl (stereo not drawn),5.66
21,Cc1ccccc1OCC(=O)OCC(=O)Nc1cc(C(F)(F)F)ccc1N1CCOCC1,12.9
22,Nc1nnnn1/N=C\c1ccc(Cl)c([N+](=O)[O-])c1,3.26
23,COc1ccc(OC)c(/C=N/n2c(COc3ccccc3)n[nH]c2=S)c1,12.2
24,CC(O)(CS(=O)(=O)Cc1ccccc1)C(=O)Nc1cccc(C(F)(F)F)c1 (stereo not drawn),1.72
